Experimental data: PMC4336329 (PLoS ONE, 2015)
The campaign covered roughly 310,000 compounds. About 14,000 (4.5%) showed an effect of 50% or more. The effect is printed as a negative number. The sample holds strong results, similar compounds and a random draw of the others, so the mix is not that of the screen.

Biological target: human ether-à-go-go-related gene (hERG) potassium channel (human, UniProt Q12809)
Assay: primary screen, population patch clamp on CHO cells stably expressing hERG; higher = less effect of the substance
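Also: peak tail current of the secondary pulse compared with the same well before compound.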

Chain of human ether-à-go-go-related gene (hERG) potassium channel (Q12809 whole entry, looked up): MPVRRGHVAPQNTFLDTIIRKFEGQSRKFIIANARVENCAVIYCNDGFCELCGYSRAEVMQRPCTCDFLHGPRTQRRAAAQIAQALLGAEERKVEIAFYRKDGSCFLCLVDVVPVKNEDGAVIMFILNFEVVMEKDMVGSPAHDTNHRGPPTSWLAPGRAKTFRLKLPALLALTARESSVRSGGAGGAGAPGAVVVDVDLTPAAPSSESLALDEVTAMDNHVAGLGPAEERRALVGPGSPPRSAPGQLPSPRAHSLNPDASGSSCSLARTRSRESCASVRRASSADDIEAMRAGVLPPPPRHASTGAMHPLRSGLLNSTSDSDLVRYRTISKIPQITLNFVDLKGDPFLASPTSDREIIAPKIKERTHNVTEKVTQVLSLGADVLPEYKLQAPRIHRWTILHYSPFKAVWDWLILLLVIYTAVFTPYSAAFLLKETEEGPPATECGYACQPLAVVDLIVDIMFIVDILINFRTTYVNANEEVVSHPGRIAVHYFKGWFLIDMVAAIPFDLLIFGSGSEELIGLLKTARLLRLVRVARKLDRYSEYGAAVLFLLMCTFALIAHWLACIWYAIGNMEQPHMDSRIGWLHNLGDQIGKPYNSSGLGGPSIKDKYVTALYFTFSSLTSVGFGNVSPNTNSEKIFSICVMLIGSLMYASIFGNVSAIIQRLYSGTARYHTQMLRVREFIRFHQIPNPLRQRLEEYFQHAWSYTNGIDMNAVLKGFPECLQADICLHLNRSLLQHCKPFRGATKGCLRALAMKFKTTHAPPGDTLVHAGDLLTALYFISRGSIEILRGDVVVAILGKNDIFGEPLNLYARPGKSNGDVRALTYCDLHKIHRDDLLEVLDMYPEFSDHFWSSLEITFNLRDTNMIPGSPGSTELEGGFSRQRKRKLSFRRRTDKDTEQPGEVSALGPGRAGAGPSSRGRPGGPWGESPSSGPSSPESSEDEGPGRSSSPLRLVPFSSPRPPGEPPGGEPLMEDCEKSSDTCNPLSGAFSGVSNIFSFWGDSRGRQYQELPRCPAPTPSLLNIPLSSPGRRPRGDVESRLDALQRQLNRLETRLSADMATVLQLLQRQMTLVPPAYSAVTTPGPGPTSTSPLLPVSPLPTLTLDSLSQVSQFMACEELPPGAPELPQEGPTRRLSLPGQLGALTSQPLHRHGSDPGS

First: Cc1ccc(C)c(N(CC(=O)NN=C2CCCCCCC2)S(C)(=O)=O)c1
Second: Cc1cccc(NC(=O)N2CCCCCC2)c1
The “hERG current change (%, negative = inhibition) at 10uM” value of the first is higher: -5.63% for the first, -8.87% for the second.

Going from `CC1(C)O[C@@H]2CC3C4C[C@H](F)C5=CC(=O)C=CC5(C)C4C(O)CC3(C)[C@]2(C(=O)CO)O1` (stereo partly shown) to `CC(=O)c1cccc(N2C(=O)C3C4CCC(C4=C(C)C)C3C2=O)c1` (stereo not shown), the “hERG current change (%, negative = inhibition) at 10uM” value rises from 1.68% to 21.1%.

Compared with `COC(=O)C1CN(C(=O)C(C)Oc2ccccc2F)c2ccccc2O1` (stereo not shown), `CCOC(=O)Nc1ccc2c(c1)N(C(=O)OC)c1ccccc1CC2` is lower in “hERG current change (%, negative = inhibition) at 10uM” value: 15.6% for the first, -2.44% for the second.

Going from `CCCCN1C(=O)C(O)=C(C(C)=O)C1c1ccccc1` (stereo not shown) to `CCc1ccc(CNCCc2c[nH]c3ccccc23)cc1.O=C(O)C(=O)O`, the “hERG current change (%, negative = inhibition) at 10uM” value falls from 11% to -40.9%.

Going from `O=C(COc1cc(Cl)c(Cl)cc1Cl)N1CCN(c2ccccn2)CC1` to `O=C(COc1ccc(Cl)cc1Cl)N1CCN(c2ccccn2)CC1`, the “hERG current change (%, negative = inhibition) at 10uM” value falls from 16% to -33.3%.

Going from `CCC(=O)c1ccc(OCC(=O)N2CCN(c3ccccn3)CC2)cc1` to `CC(C)(C)c1ccc(OCC(=O)N2CCN(c3ccccn3)CC2)cc1`, the “hERG current change (%, negative = inhibition) at 10uM” value falls from -31.5% to -51.7%.

First: O=C(COc1ccc(F)c(Cl)c1)N1CCN(c2ccccn2)CC1
Second: Cc1cc(OCC(=O)N2CCN(c3ccccn3)CC2)cc(C)c1Br
The “hERG current change (%, negative = inhibition) at 10uM” value of the first is lower: -55.3% for the first, -32.3% for the second.

First: Cc1ccc(C)c(NS(=O)(=O)c2ccc3c(c2)NC(=O)CCS3)c1
Second: Cc1ccc(S(=O)(=O)Nc2ccccc2C(=O)N2CCN(C)CC2)cc1
The “hERG current change (%, negative = inhibition) at 10uM” value of the first is lower: -15% for the first, -3.2% for the second.

Compared with `COC(=O)COc1cccc(/C=N/NC(=O)CCSc2ccccc2)c1`, `CCN(CC)CCC(=O)N1c2ccccc2CCc2ccc(NC(=O)OC)cc21.Cl` is higher in “hERG current change (%, negative = inhibition) at 10uM” value: -15.7% for the first, -8.57% for the second.

First: C(=N\c1nc2ccccc2n1CCN1CCOCC1)/c1cccs1
Second: O=C(NCc1cccc(Cl)c1)C1CCC(=O)N(CCN2CCOCC2)C1 (stereo not shown)
The “hERG current change (%, negative = inhibition) at 10uM” value of the first is lower: -20.7% for the first, 20.5% for the second.

Going from `CCOc1ccc(N2C(=O)CC(Sc3nc(-c4cccs4)cc(C(F)(F)F)c3C#N)C2=O)cc1` (stereo not shown) to `Cc1cc(C)cc(N2C(=O)CC(N(C(=O)c3ccco3)c3cc(C)cc(C)c3)C2=O)c1` (stereo not shown), the “hERG current change (%, negative = inhibition) at 10uM” value rises from 10.2% to 12.8%.

First: CCN(CC)CCCNC(=O)c1csc(Nc2cccc3ccccc23)n1
Second: CCCNC(=O)c1csc(Nc2cccc3ccccc23)n1
The “hERG current change (%, negative = inhibition) at 10uM” value of the first is lower: -71.6% for the first, -30% for the second.

Compared with `COCCNC(=O)c1csc(Nc2cccc3ccccc23)n1`, `CN(C)CCNC(=O)c1csc(Nc2cccc3ccccc23)n1` is lower in “hERG current change (%, negative = inhibition) at 10uM” value: -35.9% for the first, -55.4% for the second.

First: CCN(CC)C(=O)c1csc(Nc2cccc3ccccc23)n1
Second: O=C(NCC(O)CO)c1csc(Nc2cccc3ccccc23)n1 (stereo not shown)
The “hERG current change (%, negative = inhibition) at 10uM” value of the first is lower: -16.9% for the first, -2.43% for the second.

Compared with `Cc1ccc(S(=O)(=O)N(C)C)cc1NC(=S)NC(C)CCC(C)C` (stereo not shown), `Cc1ccc(S(=O)(=O)NC(=O)c2cc(C)n(CCCn3ccnc3)c2C)cc1` is higher in “hERG current change (%, negative = inhibition) at 10uM” value: -14% for the first, -2.28% for the second.

Compared with `Cn1ccnc1SCC(=O)c1cccc(C(F)(F)F)c1`, `CCOC(=O)CNC(=O)Cn1cnc2c(nnn2-c2cccc(OC)c2)c1=O` is higher in “hERG current change (%, negative = inhibition) at 10uM” value: -27.8% for the first, 17.5% for the second.

Going from `COC(=O)c1ccc(Cn2nc(C)c(Cl)c2C)o1` to `COc1cccc(-n2cnc3sc(C)c(C)c3c2=O)c1`, the “hERG current change (%, negative = inhibition) at 10uM” value falls from 8.75% to -12%.

Going from `CC12CC(NC(=O)N1c1cccc(C(=O)N3CCN(c4ccccc4F)CC3)c1)c1ccccc1O2` (stereo not shown) to `CC(=O)N1CCN(c2ccc(NC(=O)c3ccc(OCc4ccccc4)cc3)cc2)CC1`, the “hERG current change (%, negative = inhibition) at 10uM” value rises from -6.74% to 16.7%.

Compared with `Cc1ccc2nc3c(cc(C(=O)NCCCn4ccnc4)n3C)c(=O)n2c1`, `Cc1ccc2nc3c(cc(C(=O)NC4CCCC4)c(=N)n3CCCn3ccnc3)c(=O)n2c1` is lower in “hERG current change (%, negative = inhibition) at 10uM” value: -34.1% for the first, -58.6% for the second.

Going from `Cc1ccc2nc3c(cc(C(=O)NC4CCCC4)c(=N)n3C3CCCCC3)c(=O)n2c1` to `Cc1ccc2nc3c(cc(C(=O)NC4CCCCC4)c(=N)n3C3CCCCC3)c(=O)n2c1`, the “hERG current change (%, negative = inhibition) at 10uM” value rises from -77.2% to -74.7%.

First: Cc1ccc(S(=O)(=O)c2cc3c(=O)n4ccccc4nc3n(C3CCCC3)c2=N)cc1
Second: Cc1ccc(S(=O)(=O)c2cc3c(=O)n4ccccc4nc3n(C3CCCCC3)c2=N)cc1
The “hERG current change (%, negative = inhibition) at 10uM” value of the first is higher: 6.01% for the first, -5.93% for the second.

Going from `CCn1cc(C(=O)NC2CCCCCC2)c(=O)c2ccc(C)nc21` to `CCn1cc(C(=O)NC2CCCCC2)c(=O)c2ccc(C)nc21`, the “hERG current change (%, negative = inhibition) at 10uM” value rises from -4.88% to 8.6%.

Going from `O=C(/C=C/c1ccc(O)c(O)c1)NC(=O)c1ccccc1O` to `COC(=O)c1ccccc1NC(=O)c1ccc2c(c1)OCCO2`, the “hERG current change (%, negative = inhibition) at 10uM” value falls from 6.74% to 1.86%.

First: Cc1ccc(-c2nc(CS(=O)(=O)CC(=O)NCc3cccc(F)c3)c(C)o2)cc1
Second: Cc1cc([N+](=O)[O-])nn1CCCC(=O)NCc1ccc(F)cc1
The “hERG current change (%, negative = inhibition) at 10uM” value of the first is higher: 9.53% for the first, -0.962% for the second.

Compared with `COc1ccc(S(=O)(=O)N2CCOCC2)c(C)c1C`, `COc1ccccc1N1CCN(C(=O)CCCn2nc(C)c([N+](=O)[O-])c2C)CC1` is lower in “hERG current change (%, negative = inhibition) at 10uM” value: 5.99% for the first, -19.1% for the second.

Compared with `Cc1ccc(C(=O)N2CCC3(CC2)NCCc2[nH]cnc23)cc1`, `O=C(c1ccc(F)cc1)N1CCC2(CC1)NCCc1[nH]cnc12` is higher in “hERG current change (%, negative = inhibition) at 10uM” value: -53.9% for the first, 4.43% for the second.

Compared with `COc1ccc(C(=O)N2CCC3(CC2)NCCc2[nH]cnc23)cc1`, `CCOc1ccc(C(=O)N2CCC3(CC2)NCCc2[nH]cnc23)cc1` is lower in “hERG current change (%, negative = inhibition) at 10uM” value: -18.8% for the first, -70.1% for the second.

First: CCOc1ccc(C(=O)N2CCC3(CC2)NCCc2[nH]cnc23)cc1OCC
Second: O=C(c1ccc(F)c(F)c1)N1CCC2(CC1)NCCc1[nH]cnc12
The “hERG current change (%, negative = inhibition) at 10uM” value of the first is higher: 22.6% for the first, 10.3% for the second.

Going from `O=C(c1ccccc1)N1CCC2(CC1)NCCc1[nH]cnc12` to `O=C(c1ccc(Br)cc1)N1CCC2(CC1)NCCc1[nH]cnc12`, the “hERG current change (%, negative = inhibition) at 10uM” value falls from 26.6% to -65.8%.

Going from `CC(C)(C)c1ccc(C(=O)N2CCC3(CC2)NCCc2[nH]cnc23)cc1` to `Cc1cc([N+](=O)[O-])nn1CCCC(=O)N1CCN(c2ccc(F)cc2)CC1`, the “hERG current change (%, negative = inhibition) at 10uM” value falls from -8.51% to -53.2%.

Going from `O=C(NCc1ccco1)c1ccccc1NS(=O)(=O)c1cccs1` to `N#Cc1nc(-c2ccco2)oc1NCCc1ccccc1`, the “hERG current change (%, negative = inhibition) at 10uM” value falls from 3.9% to -5.59%.

Going from `Cc1ccc(Cn2ccsc2=NC(=O)COC(=O)C(C)C)cc1` to `CCOC(=O)Nc1ccc2c(c1)N(C(=O)N(C)C)c1ccccc1CC2`, the “hERG current change (%, negative = inhibition) at 10uM” value rises from -15.3% to -6.99%.

Going from `CSc1nnc2n(C)c3c(c(=O)n12)C1(CCCC1)Cc1ccccc1-3` to `CCOC(=O)Nc1ccc2c(c1)N(C(=O)C(C)N1CCCC1)c1ccccc1CC2.Cl` (stereo not shown), the “hERG current change (%, negative = inhibition) at 10uM” value falls from 2.33% to -60.2%.

Going from `O=C(CNc1ccc(Br)cc1)NNC1=NCCC1` to `CCOC(=O)Nc1ccc2c(c1)N(C(=O)CCN(C)C)c1ccccc1CC2`, the “hERG current change (%, negative = inhibition) at 10uM” value falls from 1.72% to -40.7%.

Compared with `CCOC(=O)Nc1ccc2c(c1)N(C(=O)CN1CCN(C)CC1)c1ccccc1S2.Cl`, `CCOC(=O)Nc1ccc2c(c1)N(C(=O)CCN1CCN(C)CC1)c1ccccc1S2.Cl` is higher in “hERG current change (%, negative = inhibition) at 10uM” value: -64.4% for the first, -15.2% for the second.

Compared with `CCOC(=O)Nc1ccc2c(c1)N(C(=O)CCN(CC)CC)c1ccccc1CC2`, `CCOC(=O)Nc1ccc2c(c1)N(C(=O)N1CCN(C)CC1)c1ccccc1S2.Cl` is higher in “hERG current change (%, negative = inhibition) at 10uM” value: -50.3% for the first, -46% for the second.

First: C=CCSc1nc(N(CC)CC)c2sccc2n1
Second: COc1cc(CSc2nnnn2-c2ccc(C)cc2)cc(OC)c1OC
The “hERG current change (%, negative = inhibition) at 10uM” value of the first is lower: -12.4% for the first, 8.81% for the second.

Going from `CCCc1cc(=O)oc2cc(C)c3c(C)coc3c12` to `CCOC(=O)c1ccc2[nH]c3c(c2c1)CCCC3`, the “hERG current change (%, negative = inhibition) at 10uM” value falls from 5.51% to -19.2%.

Going from `COC(=O)C1=C(C)NC(C)=C(C(=O)OCCN(C)Cc2ccccc2)C1c1cccc([N+](=O)[O-])c1.Cl` (stereo not shown) to `COc1cc(C(c2c(C)[nH][nH]c2=O)c2c(C)[nH][nH]c2=O)ccc1OC(=O)c1cccc([N+](=O)[O-])c1`, the “hERG current change (%, negative = inhibition) at 10uM” value rises from 0.0465% to 10.4%.

Compared with `COc1cc(/C=C/c2noc(-c3ccccc3O)n2)cc(OC)c1OC`, `Cc1cc([N+](=O)[O-])nn1CCCC(=O)N1CCN(c2ccccc2)CC1` is lower in “hERG current change (%, negative = inhibition) at 10uM” value: 9.26% for the first, -21.4% for the second.

Compared with `CC(OC(=O)CCC(=O)c1cccs1)C(=O)NC1CCCCC1C` (stereo not shown), `CC(OC(=O)c1cccs1)C(=O)NC1CCCCC1C` (stereo not shown) is lower in “hERG current change (%, negative = inhibition) at 10uM” value: -6.24% for the first, -66.7% for the second.

Compared with `CC(OC(=O)c1cccs1)C(=O)NC1CC1` (stereo not shown), `Cc1nn(CC(=O)N2CCN(c3ccccc3)CC2)c(C)c1[N+](=O)[O-]` is lower in “hERG current change (%, negative = inhibition) at 10uM” value: -5.98% for the first, -9.49% for the second.

First: Cc1nn(CCCC(=O)N2CCN(c3ccc(F)cc3)CC2)c(C)c1[N+](=O)[O-]
Second: Cc1c(Br)c([N+](=O)[O-])nn1CCCC(=O)N1CCN(c2ccccc2)CC1
The “hERG current change (%, negative = inhibition) at 10uM” value of the first is lower: -62.1% for the first, -32.4% for the second.

First: Cc1c(Cl)c([N+](=O)[O-])nn1CCCC(=O)O
Second: Cc1c(Cl)c([N+](=O)[O-])nn1CCCC(=O)N1CCN(c2ccccc2)CC1
The “hERG current change (%, negative = inhibition) at 10uM” value of the first is higher: 9.17% for the first, -58% for the second.
